The record followed here is PubChem BioAssay AID504332 (National Center for Advancing Translational Sciences (NCATS), 2011).

SMILES strings stand for the structures. Among all 350,000 compounds or so, about 31,000 (8.9%) were called active. Another 15% or so got no clear call; they are omitted. The call rests on the fitted dose curve; in most records, active means well fitted inhibition curve with a large enough effect; inconclusive means small, poorly fitted or top-dose-only effect; inactive means no such curve, though single readings can be large or run the other way. The entries come from a sample that favours actives as a whole. The source holds several records for some structures; these can differ, active in one and inactive in another.
On the % scale 0 is the no-effect control and ±100 the full control effect; potency means the concentration at half of the fitted maximal effect.

For the assay, the target named is Histone-lysine N-methyltransferase EHMT2 (Homo sapiens) (UniProt Q96KQ7). In words: qHTS Assay for Inhibitors of Histone Lysine Methyltransferase G9a. Further: nearly all actives have a fitted effect of over 75% in size. The settings on record: G9a H3K9 monomethylation, AlphaScreen, 2 h; series mostly up to 59 µM; activity, negative = inhibition: at the top concentration. In short, it runs like this: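 Methyltransferase reactions run at room temperature for 2 h (20 nM enzyme, 500 nM biotin-H3K9 peptide, 20 uM SAM) after a 15 min compound preincubation; product detected by AlphaScreen beads and anti-H3K9me1 antibody.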
Histone-lysine N-methyltransferase EHMT2 (Homo sapiens), sequence (Q96KQ7 913-1193 limits assumed): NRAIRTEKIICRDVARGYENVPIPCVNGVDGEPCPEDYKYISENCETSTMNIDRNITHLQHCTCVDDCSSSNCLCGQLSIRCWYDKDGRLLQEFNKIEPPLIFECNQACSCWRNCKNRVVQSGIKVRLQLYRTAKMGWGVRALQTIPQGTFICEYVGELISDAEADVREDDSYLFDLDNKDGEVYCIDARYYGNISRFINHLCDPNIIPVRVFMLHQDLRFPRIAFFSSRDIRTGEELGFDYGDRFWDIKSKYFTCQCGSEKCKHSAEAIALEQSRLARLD
(Quantitative high-throughput screening tests each substance at several concentrations.)
`Cc1ccc(NN=C2C(=O)OC(C)(C)OC2=O)c(C)c1`: the activity, negative = inhibition is -26.1% [at 102 µM] (inactive).

Take `COc1ccc(-c2cn3c(C)c(C(=O)Nc4cc(C)cc(C)c4)sc3n2)cc1`: the “activity, negative = inhibition” value was 4.02% (inactive).

For the compound `O=C(CN1C(=O)c2ccccc2C1=O)NCc1ccc(C(=O)O)cc1`, the “activity, negative = inhibition” value was 18.2% [at 102 µM] (inactive).

`CN(C)c1ccc(/C=N\S(=O)(=O)c2ccccc2)cc1`: the “activity, negative = inhibition” value is -28.2% (inactive).

Take `COc1cccc(CNC(=O)c2cc(=O)[nH]c3ccc(S(=O)(=O)N4CCCCC4)cc23)c1`: the “activity, negative = inhibition” value was -2.46% (inactive).

`CCc1ccc(C(=O)NN=C2CCCCCC2)s1`: the Potency entry is “inactive”.

Consider `Clc1cc(-c2ccc(/C=N/n3cnnc3)o2)ccc1Br`, for which the “activity, negative = inhibition” value was -7.95% (inactive).

In the case of `O=C(C1CC1)N1CCc2cc(Br)cc(S(=O)(=O)N3CCN(c4ccccc4F)CC3)c21`, the “activity, negative = inhibition” value is -8.58% (inactive).

`COc1cccc(C(=O)CC(=O)C(=O)Nc2ccc([N+](=O)[O-])cc2C)c1`: the “activity, negative = inhibition” value was -37.1% [at 102 µM] (inactive).

`O=C(Nc1nc2ccc(F)cc2s1)c1nc(SCc2ccccc2F)ncc1Cl`: the “activity, negative = inhibition” value is 1.57% (inactive).

As for `CC(C)c1c(O)nc(SCCOc2ccc(Cl)cc2)[nH]c1=O`, the activity, negative = inhibition was 4.44% [at 102 µM] (inactive).

For the compound `Cc1ccc2nc(-c3ccc(C)c(NC(=O)Cc4ccccc4)c3)oc2c1`, the “activity, negative = inhibition” value was 9.96% (inactive).

On to `CCCc1nc2c(C)cc(-c3nc4ccccc4n3C)cc2n1Cc1ccc(-c2ccccc2C(=O)O)cc1`, for which the Potency is 4.47 µM (active) and the activity, negative = inhibition is -43.4% [at 2.33 µM] (inactive).

In the case of `Cc1cccc(OCC(=O)Nc2ccc(NC(=O)c3ccco3)c(C)c2)c1`, the activity, negative = inhibition is 0.639% [at 12.7 µM] (inactive).

As for `C1=C(N2CCOCC2)/C(=C/c2nc3ccccc3[nH]2)CC1`, the Potency is 20 µM (active).

Regarding `Cc1ccc(CSc2nc3ccsc3c(=O)n2CCC(C)C)cc1`, the “activity, negative = inhibition” value was 65.3% (inactive).

On to `Cc1ccc(NC(=O)CN2C(=O)CC(C)Sc3ccccc32)c(C)c1` (centres undefined), for which the “activity, negative = inhibition” value is -3.84% (inactive).

On to `Cc1ccc(NC(=O)Cn2cnc3nc4c(cc3c2=O)CCCC4)cc1Cl`, for which the “activity, negative = inhibition” value is 2.05% (inactive).

Take `O=C(C1CCN(Cc2ccc(Cl)cc2)CC1)N1CCN(Cc2ccc3c(c2)OCO3)CC1`: the Potency is 8.91 µM (active).

On to `O=c1oc2ccc(C#CC3(O)CCCCC3)cc2cc1-n1cc(-c2ccsc2)nn1`, for which the “activity, negative = inhibition” value is -0.586% [at 0.501 µM] (inactive).

For `O=C(Nc1ccccc1)N1CCN(C(=O)Nc2ccccc2)CC1`, the “activity, negative = inhibition” value is 6.73% [at 102 µM] (inactive).

Take `COc1ccc(N2C(=O)c3cccc4cccc(c34)C2=O)nn1`: the activity, negative = inhibition is -3.86% [at 12.7 µM] (inactive).

On to `O=C(C1CC1)N1CCN=C1SCc1ccc(Cl)cc1`, for which the “activity, negative = inhibition” value is 1.29% [at 102 µM] (inactive).

With `CC1CCN(S(=O)(=O)c2ccc3c(ccn3CC(=O)O)c2)CC1`, the “activity, negative = inhibition” value is 1.09% [at 102 µM] (inactive).

Turning to `CCc1cc2c(cc3c(=O)n(CC(=O)N4CCN(c5cc(Cl)ccc5C)CC4)ncn32)s1`, the “activity, negative = inhibition” value was 0.716% (inactive).

As to `CCOc1ccccc1CNC(=O)c1cnc2c(-c3ccc(OCC)c(OCC)c3)c(C)nn2c1C`, the “activity, negative = inhibition” value is -3.36% (inactive).

Regarding `CC(C)CCN1NC2(CCC(C)CC2)NC1=S` (centres undefined), the Potency is 11.2 µM (active).

For the compound `Cc1cc(C)c(NC(=O)CN2C(=O)c3cccnc3Oc3ccc(Cl)cc32)c(C)c1`, the “activity, negative = inhibition” value is 4.24% (inactive).

For the compound `O=C(Nc1ccccc1-c1ccccc1)c1ccccc1[N+](=O)[O-]`, the “activity, negative = inhibition” value is 6.77% [at 102 µM] (inactive).

Consider `COc1ccc(C2CC(=O)Nc3cc(C)c(C)cc32)c(OC)c1OC` (centres undefined), for which the “activity, negative = inhibition” value is 11.9% [at 102 µM] (inactive).

On to `COCCCNC(=S)NC(=O)c1ccc([N+](=O)[O-])cc1`, for which the “activity, negative = inhibition” value is -14.4% (inactive).

`CCCCn1c(=S)[nH]c2cc(S(=O)(=O)N3CCCCC3)ccc21`: the Potency was 1.78 µM (active).

With `CCn1c(SCC(=O)Nc2nccs2)nnc1-c1ccncc1`, the “activity, negative = inhibition” value is -2.99% [at 12.7 µM] (inactive).

As to `FC(F)(F)c1nc2ccccc2nc1N/N=C/c1ccc(Cl)cc1`, the “activity, negative = inhibition” value is 48.3% (inactive).

For `COc1ccc(C2=NC3(CCCCC3)N(CC(=O)Nc3ccc(C(C)C)cc3)C2=O)cc1`, the “activity, negative = inhibition” value is 1.04% (inactive).

As to `COc1ccc(-c2cc(C(=O)NC(Cc3c[nH]c4ccccc34)C(=O)O)c(C)o2)cc1OC` (centres undefined), the Potency is 10 µM (active).

Take `CCOC(=O)C(C)N(c1ccccc1Cl)S(C)(=O)=O` (centres undefined): the activity, negative = inhibition is 25.6% [at 12.7 µM] (inactive).

With `CCC1(c2ccccc2)NC(=O)N(CC(=O)Nc2ccccc2C(=O)NC2CCCC2)C1=O` (centres undefined), the “activity, negative = inhibition” value is 20.5% [at 0.501 µM] (inactive).

As to `COc1ccccc1NC(=O)CSc1nc2sc3c(c2c(=O)n1-c1ccccc1)CCN(C)C3`, the Potency was 39.8 µM (active).

As to `O=C(Nc1ccc(Cl)cc1)C1c2cccc[n+]2CC(=O)N1Cc1ccc2c(c1)OCO2` (centres undefined), the Potency was 22.4 µM (active).

For `Cc1ccc(-c2cc(C(=O)Oc3ccccc3Cl)no2)cc1C`, the “activity, negative = inhibition” value was 134% (inactive).

Take `CCCc1cc(=O)[nH]c(SCC(=O)Nc2sc3c(c2C#N)CCCC3)n1`: the activity, negative = inhibition is 4.02% [at 102 µM] (inactive).

In the case of `CCc1ccc2ncc(C(=O)c3ccccc3)c(N3CCOCC3)c2c1`, the Potency was 56.2 µM (active).

Regarding `CCOC(=O)Cc1csc(NC(=O)CSc2nnc(-c3cccnc3)n2Cc2ccco2)n1`, the “activity, negative = inhibition” value was -47.7% (inactive).

With `O=C(CN1CCCCCC1)Nc1ccc(Cl)cc1F`, the “activity, negative = inhibition” value was -4.75% [at 102 µM] (inactive).

On to `CN(C)c1ccc(NC(=O)CSc2n[nH]c(-c3ccco3)n2)cc1`, for which the Potency is 44.7 µM (active).

Take `O=C1CSC(c2cccc(F)c2)N1c1ccccc1F` (centres undefined): the “activity, negative = inhibition” value is -5.4% [at 12.7 µM] (inactive).

As for `CN1C(=O)C[C@H](c2ccccc2)C1=O`, the “activity, negative = inhibition” value is -19.1% [at 12.7 µM] (inactive).
